Screening data: PubChem, several laboratories
A selection: hits, their analogues and other compounds. The true share with any hit is near 4.7%.
tim23-1 inh – growth inhibitors of tim23-1 mutant yeast, primary screen, luminescence, uHTS. inhibition, % at 20 µM. S. cerevisiae tim23-1 growth, BacTiter-Glo luminescence, 24 h. 330,000 tested, 1.3% active;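 active means growth inhibition of the mutant yeast at or above 50%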;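 further: temperature-sensitive mutant grown at 25 °C; plate controls were DMSO-treated mutant yeast for no effect and medium wells lacking yeast for full effect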
PfHsp90 set2 – growth inhibition of PfHsp90-expressing yeast, primary screen, antimalarial PfHsp90 inhibitor project, S. cerevisiae, BacTiter-Glo luminescence, single point, set 2. 310,000 tested, 0.32% active. BacTiter-Glo ATP, 48 h; yeast lacking PDR1 and PDR3 efflux regulators. AID 504621, 2011. inhibition, % at 9.4 µM;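 active means every replicate shows inhibition above about 80%, whatever the replicate mean, limit read from the data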;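 further: 0% = DMSO neutral controls and 100% = 20 µM radicicol positive controls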
SKKanGAS inh – S. pyogenes SKKanGAS growth inhibitors in kanamycin, primary screen, streptokinase expression inhibitor project, SKKanGAS strain, BacTiter-Glo luminescence; 6 h; inhibition, % at 7.5 µM; 300,000 tested, 1.3% active;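 active means mean replicate score, as percent of positive control median, at least 50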;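 further: strain carries kanamycin resistance gene driven by streptokinase promoter and grows in 40 µg/ml kanamycin; loss of luminescence reflects streptokinase promoter inhibition or plain growth inhibition; 0% = median of DMSO wells and 100% = positive control at its reference dose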
tim10-1 inh – growth inhibitors of tim10-1 mutant yeast, primary screen, luminescence, uHTS. S. cerevisiae tim10-1 ts strain growth, BacTiter-Glo, 24 h. inhibition, % at 20 µM. 330,000 tested, 2.2% active. AID 463190, 2010;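 active means inhibition of at least 40%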;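 further: mutant grown at 25 °C; 0% = DMSO wells with yeast and 100% = wells holding no yeast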
TIM10 inh – growth inhibitors of isogenic TIM10 control yeast, primary screen, counter-screen for tim10-1 yeast inhibitor project, luminescence, uHTS; AID 463195, 2010; S. cerevisiae TIM10 strain growth, BacTiter-Glo luminescence, 24 h; 330,000 tested, 1.4% active; inhibition, % at 10 µM;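 active means inhibition of 40% or more at the single tested concentration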;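 further: wild-type TIM10 isogenic control strain grown at permissive 25 °C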
EBI2 antag – EBI2 receptor antagonists, beta-arrestin recruitment, primary screen, cell-based, luminescence, 7a,25-OHC stimulation, uHTS | G-protein coupled receptor 183 (Homo sapiens), P32249 | 7a,25-OHC stimulated | inhibition, % at 5 µM | 360,000 tested, 0.81% active; in the data active means inhibition above about 38%;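 further: enzyme fragment complementation signal reports receptor beta-arrestin coupling in cells; 0% = agonist plus DMSO wells and 100% = wells without agonist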
Target sequence (P32249 whole entry, looked up, the tested form may be a part): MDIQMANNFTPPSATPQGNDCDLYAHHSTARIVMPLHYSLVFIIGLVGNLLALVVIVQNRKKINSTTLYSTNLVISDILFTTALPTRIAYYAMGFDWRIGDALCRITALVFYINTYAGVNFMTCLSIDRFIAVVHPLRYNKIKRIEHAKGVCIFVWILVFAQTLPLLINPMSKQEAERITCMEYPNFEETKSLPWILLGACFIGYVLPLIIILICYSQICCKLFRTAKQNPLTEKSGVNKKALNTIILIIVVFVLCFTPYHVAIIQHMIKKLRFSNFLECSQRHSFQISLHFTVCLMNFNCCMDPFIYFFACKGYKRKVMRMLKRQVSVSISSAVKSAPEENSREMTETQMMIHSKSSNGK
tim10-1 confirm – growth inhibitors of tim10-1 mutant yeast, confirmation, single concentration, luminescence, S. cerevisiae; shares compounds with tim10-1 inh; S. cerevisiae tim10-1 ts strain growth, BacTiter-Glo, 24 h; inhibition, % at 20 µM; 7,400 tested, 56% active;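 active means inhibition of yeast growth at or above a set limit in either of two repeat tests at 20 µM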;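 further: tim10-1 mutant grown at permissive 25 °C to find synthetic lethal compounds; 0% = DMSO yeast wells and 100% = medium wells without yeast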
* = called active by the depositor; . = not tested or not shown; ! = not active in a repeat.

SMILES	tim23-1 inh	PfHsp90 set2	SKKanGAS inh	tim10-1 inh	TIM10 inh	EBI2 antag	tim10-1 confirm
CCCCCn1c(=O)c(C(=O)Nc2nc(CC(=O)OCC)cs2)c(O)c2ccccc21	9	-26	71*	5	-1	-7	.
O=c1[nH]c(=S)n(CCC2=CCCCC2)c(O)c1C=NCc1cccnc1	15	-4	-7	29	12	0	.
CSc1ccc(CNC(C)C(O)c2ccccc2)cc1 (configuration not stated)	-11	.	-3	-8	-31	0	.
COc1ccc(NP(=O)(Oc2ccccc2OC)Oc2ccccc2OC)cc1	33	-13	6	41*	9	-3	14
COC(=O)C1=C(c2cc3ccccc3o2)C[C@@H]2CC[C@H]1N2C(=O)NCc1ccc(C(F)(F)F)cc1	32	-1	33	16	20	12	.
COC(=O)C1=C(c2ccc(-c3ccccc3)c(F)c2)C[C@@H]2CC[C@H]1N2C(=O)N1CCCC1	34	21	.	-7	16	21	.
COC(=O)C1CN(C#N)N(c2ccc(Cl)cc2)C12c1ccccc1-c1ccccc12 (configuration not stated)	40	96*	67*	58*	37	53*	42*
C#CCNc1ccncc1S(=O)(=O)NC(=O)NC(C)C	3	-6	3	-3	-13	5	.
CC1=CC2OC3CC4OC(=O)C=CC=CC(=O)OCCC(C)C(O)C(=O)OCC2(CC1)C4(C)C31CO1 (configuration not stated)	.	105*	.	.	.	-30	.
CC1=Nc2ccccc2/C1=C/c1c(O)[nH]c(=O)[nH]c1=O	2	18	-3	-11	0	-1	.
COCCNC(=O)CN1C(=O)C(C)N=C(c2ccccc2)c2cc(Cl)ccc21 (configuration not stated)	34	2	2	41*	12	3	7
CC[C@H](C)/C=C(C)/C=C/C1=CC2=C(Cl)C(=O)[C@@](C)(OC(C)=O)C(=O)C2=CO1	38	106*	6	27	10	-2	.
c1ccc2cc(C3N4CCCN34)ccc2c1 (configuration not stated)	12	29	4	-7	-4	-7	.
O=C(CN1CCOCC1)Nc1ccc(Br)cc1C(=O)c1ccccc1	34	-18	-9	40*	35	-12	17
Nc1c(C(=O)NC2CCCC2)c2nc3ccccc3nc2n1CC1CCCO1 (configuration not stated)	33	-2	12	56*	34	17	29
COC(=O)C1=C(c2ccc(OC(F)(F)F)cc2)C[C@@H]2CC[C@H]1N2C(=O)NC(C)C	30	12	.	13	3	-2	.
NCCc1ccccn1	6	.	-8	5	2	.	.
Cc1cc([N+](=O)[O-])c(Cl)cc1NC(=O)C(C)C	12	28	1	2	2	-6	.
CN1C(=O)/C(=C/c2ccc(Cl)s2)C(=O)NC1=S	.	94*	0	.	.	10	.
COc1ccc(CC(C)NC2CCCCCC2)cc1 (configuration not stated)	-7	1	5	1	-8	-2	.
O=C(COC(=O)Cc1ccccc1)Nc1ccc(SC(F)F)cc1	27	6	.	43*	5	0	15
Oc1c(Cl)cccc1Cc1cc(Cl)cc(Cl)c1O	.	109*	.	.	.	-2	.
Oc1ccc(C2NCc3ccccc3-n3cccc32)cc1Cl (configuration not stated)	24	-10	-1	44*!	19	4	34*
CCCCCn1c(=O)c(C(=O)Nc2cc(C)ccn2)c(O)c2ccccc21	12	-7	3	-26	-15	-7	.
C[N+](C)(C)CCc1ccc(O)cc1	-16	0	-1	-10	0	-9	.
SMILES	tim23-1 inh	PfHsp90 set2	SKKanGAS inh	tim10-1 inh	TIM10 inh	EBI2 antag	tim10-1 confirm
CO[C@H]1C=C2CCN(C)[C@H]2C2c3cc4c(cc3C(=O)O[C@@H]21)OCO4 (some centres not stated)	-4	8	.	2	14	-9	.
O=c1[nH]c2ccccc2n1C1CCN(C(c2cc3ccccc3o2)c2nnnn2-c2ccc3c(c2)OCCO3)CC1 (configuration not stated)	.	.	.	.	.	-24	.
CNC(C(=O)c1ccccc1)C(OC)c1ccc(C)cc1 (configuration not stated)	11	-12	4	16	17	-5	.
O=C1CC(N2CC=C(c3ccccc3)CC2)C(=O)N1c1ccc(F)cc1 (configuration not stated)	38	-88	1	43*	29	0	42*
C=CC(=O)OCCO	.	-14	.	.	.	-11	.
Cc1nn(CCC#N)c2c1P(=S)(N1CCCC1)OC(c1ccc(F)cc1)=N2 (configuration not stated)	44	17	0	43*	37	3	33*
COc1ccccc1[As](=O)(O)CC(O)COc1ccc(Cl)cc1Cl (configuration not stated)	12	.	-4	11	-3	.	.
CCCCCCC(=O)N/N=C/c1c(O)n(CCCC)c(=S)[nH]c1=O	13	7	84*	22	3	-3	.
O[C@@H]1CCCN2CCc3c([nH]c4ccccc34)[C@H]12	.	12	98*	.	.	-4	.
COC(=O)C1(F)C(=O)NC(=O)NC1O (configuration not stated)	.	.	.	.	.	-9	.
CCCCn1c(=O)c(C(=O)Nc2nnc(C(C)C)s2)c(O)c2ccccc21	0	.	95*	-1	5	.	.
Cc1ccc(CN2CCCN(Cc3ccc(Cl)cc3)S2(=O)=O)cc1	7	4	23	7	1	-3	.
O=C(c1ccc2c(c1)N(Cc1ccccc1)CCS2)N1CCC2(CC1)OCCO2	44	14	4	42*	7	8	21
